This note sets out measurements from PubChem BioAssay (NCI).

The structures appear in SMILES notation. Compounds without any hit were thinned out: in the full panel of roughly 79,000, 15% have a hit. Active and inactive are the calls of the source. Rule as the data show it: active = growth inhibition above about 70%; inactive = the rest.

The nature of this assay: NCI Yeast Anticancer Drug Screen. Data for the mlh1 rad18 strain (AID 175). As to conditions: S. cerevisiae mlh1 rad18 strain growth inhibition; at 50.0 µM; hits give high values. Here is the method: Growth inhibition of yeast strains with defined genetic alterations is measured as a screen for potential anti-cancer activity. Selected strains with alterations in DNA damage repair or cell cycle control were exposed to compounds and growth inhibition was measured relative to vehicle treated controls. The strain used in this assay is mlh1 rad18
For the molecule `O=C1CCSCCC(=O)Nc2ccccc2N1`, the growth inhibition was -65.4% (inactive).
Consider `C=C(Cl)C(Br)(CCl)CCC(Cl)C(C)C` (stereo not given) (tested in a mixture with another compound), for which the growth inhibition is 73.8% (active).
Take `N#CC(C#N)=NNc1ccc2cn[nH]c2c1`: the growth inhibition is -1.95% (inactive).
For `CCOC(=O)c1[nH]c2ccsc2c1C[N+]1(C)CCCCC1`, the growth inhibition was 16.3% (inactive).
Take `COc1cc2c(cc1OC)C(=O)/C(=C/c1ccc(O)cc1)CC2`: the growth inhibition is 22.4% (inactive).
Take `CC1CCC2CC(=O)C(Br)CC2(C)C1C` (stereo not given): the growth inhibition is 7.45% (inactive).
Then `N=c1ncn(Cc2ccccc2)c2nc[nH]c12`, with -4% (inactive); and `COc1ccc(C(=O)C(C(=O)C(=O)Nc2ccc(Cl)c(Cl)c2)c2ccc(OC)cc2)cc1` (stereo not given), with -17.3% (inactive); and `CCc1nc(N)nc(N)c1-c1ccc(Cl)c(S(=O)(=O)O)c1`, with 1.85% (inactive).
As to `Nc1ccc2cc(S(=O)(=O)O)cc(S(=O)(=O)O)c2c1`, the growth inhibition was 31.8% (inactive).
Turning to `CCOC1CCCCO1` (stereo not given), the growth inhibition was -8.1% (inactive).
As for `O=C1/C(=C/c2ccc(C(=O)O)cc2)CNC/C1=C\c1ccc(C(=O)O)cc1`, the growth inhibition is -11.8% (inactive).
The result for `COc1ccccc1/C=C(\C#N)C(=O)O` reads -17.9% (inactive); that for `O=c1nc(NCCc2c[nH]c3ccccc23)ccn1C1OC(CO)C(O)C1O` (stereo not given), 7.25% (inactive); that for `CCCCSc1nc2c(=O)n(C)c(=O)n(C)c2n1C`, 6.95% (inactive).
The result for `COC(=O)/C=C1/CC[C@H]2[C@@H]3CCC4=CC(=O)CC[C@]4(C)[C@H]3C(=O)C[C@]12C` reads 33.2% (inactive); that for `Cc1cc(O)c(C(c2c(O)cc(C)c(Cl)c2C)C(Cl)(Cl)Cl)c(C)c1Cl`, 18.2% (inactive).
On to `CC1COC(C)(C2CC2)O1` (stereo not given), for which the growth inhibition is 6.5% (inactive).
Then `O=C1OC2CCCC[C@@H]2C2C[C@]34CCCCC3[C@@H](C(=O)O4)C12` (stereo not given in full), with 42.7% (inactive); and `CCC1=CCN(c2cc(C)ccn2)OC1c1ccc(OC)cc1` (stereo not given), with 6.35% (inactive); and `c1ccc(C2NC(c3ccccc3)c3c(ccc4ccccc34)O2)cc1` (stereo not given), with 20.6% (inactive).
Take `O=C(NC(=O)c1cc(-c2ccccc2)n[nH]1)c1ccccc1`: the growth inhibition was -10.8% (inactive).
As for `Cc1[nH]c(=O)c2oc3cc4ccccc4cc3c2c1C(=O)O`, the growth inhibition is -19.1% (inactive).
In the case of `c1ccc2c(c1)Nc1nsnc1N2`, the growth inhibition was 2.25% (inactive).
In the case of `CCOC(=O)c1ccc(OC(=O)Nc2ccccc2)cc1`, the growth inhibition was -28.1% (inactive).
Turning to `CN(C)Cc1cccc(C(F)(F)F)c1C(O)c1ccccc1` (stereo not given), the growth inhibition was -14.7% (inactive).
As to `Nc1ccc2ccccc2c1C(=O)c1ccccc1`, the growth inhibition was -5.75% (inactive).
In the case of `CC(C)[Si](OC1=C(c2ccccc2)C(NC(=O)/C=C/c2ccc([N+](=O)[O-])cc2)CCC1)(C(C)C)C(C)C` (stereo not given), the growth inhibition is 29.9% (inactive).
Regarding `COc1cccc(/C(C#N)=C\O)c1`, the growth inhibition is -8.8% (inactive).
Consider `CSc1cc(C)c(OC(=O)Nc2cc(C)ccc2C)c(C)c1`, for which the growth inhibition was 9.75% (inactive).
`CCN(CC)CCOCCO`: the growth inhibition was -2.15% (inactive).
In the case of `O=S(=O)(Oc1ccc(OS(=O)(=O)c2ccccc2)cc1)c1ccccc1`, the growth inhibition is 14.6% (inactive).
As for `C#CC(C)(O)CCCCCC` (stereo not given), the growth inhibition was -7.1% (inactive).
For `COc1ccc2c(C)[n+]3ccc4cc(OC)c(OC)cc4c3cc2c1` (tested in a mixture with another compound), the growth inhibition was 32.8% (inactive).
Turning to `COC1=CC(=O)C(C2CC(=O)c3c(O)cc(O)cc3O2)=CC1=O` (stereo not given), the growth inhibition is -63.9% (inactive).
Take `CC(=O)O/C(C)=C/C(C)C`: the growth inhibition is -8.95% (inactive).
Then `C(#CC(Sc1ccccc1)=C(Sc1ccccc1)Sc1ccccc1)Sc1ccccc1`, with -6.25% (inactive).
Then `C=CCn1c(SC)nc2c(c1=O)CCCC2`, with -10.2% (inactive); and `O=C1C=CC(=O)c2c1ccc1c3ccccc3n(CCCCCn3c4ccccc4c4ccc5c(c43)C(=O)C=CC5=O)c21`, with -19% (inactive); and `Cc1cnc2[nH]c(-c3ccc(Cl)cc3)cc(=O)c2c1`, with -52.1% (inactive).
